# Hit rate of the full screen: of about 310,000 compounds, about 14,000 (4.5%) showed an effect of 50% or more. Effects have a minus sign here. Shown is part of a subset that was picked to be rich in strong results.
# Biological target: human ether-à-go-go-related gene (hERG) potassium channel (human, UniProt Q12809)
# Experiment: primary screen, population patch clamp on CHO cells stably expressing hERG; higher = less effect of the substance
# 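Further: peak tail current of the secondary pulse compared with the same well before compound.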
# human ether-à-go-go-related gene (hERG) potassium channel, sequence (Q12809 whole entry, looked up): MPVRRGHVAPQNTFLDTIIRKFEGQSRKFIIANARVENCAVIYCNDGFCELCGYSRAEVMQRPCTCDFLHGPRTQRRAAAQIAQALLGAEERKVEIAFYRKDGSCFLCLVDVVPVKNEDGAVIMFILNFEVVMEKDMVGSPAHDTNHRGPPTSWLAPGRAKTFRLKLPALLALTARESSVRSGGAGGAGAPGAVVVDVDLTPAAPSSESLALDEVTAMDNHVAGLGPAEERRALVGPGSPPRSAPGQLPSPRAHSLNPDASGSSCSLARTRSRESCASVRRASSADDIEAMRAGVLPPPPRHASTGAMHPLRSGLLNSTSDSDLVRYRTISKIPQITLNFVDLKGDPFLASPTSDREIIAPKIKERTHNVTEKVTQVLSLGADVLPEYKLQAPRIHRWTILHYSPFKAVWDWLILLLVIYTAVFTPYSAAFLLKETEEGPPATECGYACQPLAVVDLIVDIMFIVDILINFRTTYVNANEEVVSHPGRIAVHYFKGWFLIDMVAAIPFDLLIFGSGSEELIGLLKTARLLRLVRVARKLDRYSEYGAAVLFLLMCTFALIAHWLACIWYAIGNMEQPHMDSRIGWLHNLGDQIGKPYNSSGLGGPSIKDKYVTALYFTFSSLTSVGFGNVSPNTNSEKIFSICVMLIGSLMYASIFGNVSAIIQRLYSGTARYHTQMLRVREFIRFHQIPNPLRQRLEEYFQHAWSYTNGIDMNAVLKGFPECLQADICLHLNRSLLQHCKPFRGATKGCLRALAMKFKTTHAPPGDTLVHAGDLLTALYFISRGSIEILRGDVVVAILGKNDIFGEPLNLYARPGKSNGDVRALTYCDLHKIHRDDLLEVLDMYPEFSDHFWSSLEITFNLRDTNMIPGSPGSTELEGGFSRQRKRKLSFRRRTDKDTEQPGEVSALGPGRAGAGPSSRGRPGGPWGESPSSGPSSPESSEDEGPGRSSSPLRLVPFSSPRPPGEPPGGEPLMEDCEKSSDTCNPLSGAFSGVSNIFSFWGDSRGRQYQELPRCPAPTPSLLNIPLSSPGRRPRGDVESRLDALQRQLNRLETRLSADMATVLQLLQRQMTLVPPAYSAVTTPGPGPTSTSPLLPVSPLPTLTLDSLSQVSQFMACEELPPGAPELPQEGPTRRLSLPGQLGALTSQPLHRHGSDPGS
row,Structure (SMILES),"hERG current change (%, negative = inhibition) at 10uM [%]"
1,O=C(c1ccco1)N1CCN(C(=S)Nc2ccc(F)c(Cl)c2)CC1,-71.9
2,C=C(C)CN(CC)Cc1c(C(=O)N(C)CCCC)nc2ccccn12,-20.7
3,COC(=O)c1ccc(C[n+]2ccccc2)cc1.[Br-],17.3
4,O=C(COC(=O)Cc1cn2ccsc2n1)Nc1nc2ccccc2s1,8.88
5,O=C(NCCO)c1cc([N+](=O)[O-])cc2c1C=Cc1ccccc1O2,-31.4
6,Cc1cccc(C)c1NC(=O)C(c1ccccc1)N1CCN(C(=O)c2ccco2)CC1 (stereo not drawn),-22.8
7,COc1ccc(S(=O)(=O)NCc2cccnc2)cc1C(=O)Nc1ccccc1,-47.9
8,CCOc1cccc(/C=N/N2C(=O)CSC2=S)c1O,24.2
9,Cc1ccc(CN(Cc2cc3cc(C)ccc3[nH]c2=O)C(=O)N2CCOCC2)cc1,-13.2
10,COc1ccc(C(=O)N2CCN(C)C(=O)[C@@H]2C)cc1OC1CCN(C(C)=O)CC1,12.6
11,Cc1cc(C(=O)NNC(=O)CCCOc2ccccc2)c(C)o1,0.675
12,Cl.O=C(O)c1ccc(CNCc2ccccc2F)cc1,5.98
13,O=S(=O)(c1ccc2c(c1)nc(COc1ccc(Cl)cc1)n2CC1CCCO1)N1CCOCC1 (stereo not drawn),-65.2
14,CCn1c(C2CC(=O)N(c3ccc(C)c(C)c3)C2)nc2ccccc21 (stereo not drawn),-11.5
15,COc1ccc(CCNC(=O)c2nc3ncccn3n2)cc1OC,18.6
16,O=C(O)CCc1ccc(S(=O)(=O)N2CCOCC2)cc1,9.65
17,Brc1ccc2c(c1)C(C1=NCCN1)c1ccccc1CS2.O=C(O)/C=C\C(=O)O (stereo not drawn),-20.3
18,CC(=O)NCC(=O)N1CCCC(C(=O)c2ccc(Oc3ccccc3)cc2)C1 (stereo not drawn),-23.2
19,Cc1c(C(=O)C(=O)N2CCN(Cc3ccc4c(c3)OCO4)CC2)c2ccccc2n1C,-8.7
20,CC12COC3(C(=O)Nc4ccc(F)cc4)CC1CCC32C (stereo not drawn),-18
21,COc1ccc(-c2csc(N(CC3CCCO3)C(=O)c3cccs3)n2)cc1 (stereo not drawn),-11.4
22,N#C/C(=C\N1CCCCC1)S(=O)(=O)c1ccc(Cl)cc1,15.6
23,CCc1ccc(NC(=O)COC(=O)CCc2nc3cc(S(=O)(=O)N(CC)CC)ccc3n2C)cc1,-60

row,Structure (SMILES),"hERG current change (%, negative = inhibition) at 10uM [%]"
1,CCc1c(C)nc2ncnn2c1Nc1ccc(C#N)c(Cl)c1,-50.6
2,COc1cccc2[nH]c3c(N4CCc5ccccc5C4)ncnc3c12,4.69
3,C#Cc1ccc(CN2CCN(CCCc3ccccc3)C(CCO)C2)cc1 (stereo not drawn),-69.8
4,CCC(=O)N1CCN(c2ccc(NC(=O)c3cc4ccccc4o3)cc2)CC1,-23.3
5,CCOC(=O)C1(Cc2ccccc2)CCN(Cc2ccc(C)s2)CC1,-46
6,O=C(CSc1cn(CC(=O)N2CCOCC2)c2ccccc12)N1CCOCC1,12.8
7,O=C(c1ccc2c(=O)n3c(nc2c1)CCCCC3)N1CCN(c2ccc(Cl)cc2)CC1,-48
8,C=CCNCC(=O)NN=C(c1ccccc1)c1ccccc1,-68.5
9,CCOc1ccc(CN2CCN(C(=O)c3ccco3)CC2)cc1.O=C(O)C(=O)O,-26.8
10,CCCCC(=O)Nc1ccc2c(c1)nc(CCN1CCN(c3ccccn3)CC1)n2C,-56.5
11,CCOc1ccc(-c2c(C(=O)N/N=C/c3sccc3C)nnn2-c2nonc2N)cc1,19.7
12,COc1ccc(C(=O)NCCc2nc3cc([N+](=O)[O-])ccc3n2C)cc1,-39.9
13,COC(=O)CSc1ccc2nnc(-c3ccc(F)cc3)n2n1,-43.7
14,CC(/C=C/c1ccccc1)=N\NC(=O)CNC(=O)c1ccccc1Cl,7.15
15,O=C(O)CCCCCCCCc1cn(Cc2ccc(C(=O)c3ccccc3)cc2)nn1,19.5
16,CCC(C(=O)OCCOCCN(CC)CC)c1ccccc1 (stereo not drawn),1.01
17,O=c1[nH]c2cccnc2n1Cc1ccccc1,7.67
18,O=C(COC(=O)c1cc([N+](=O)[O-])ccc1N1CCOCC1)Nc1cc(F)ccc1F,-49.8
19,Cc1ccc(S(=O)(=O)NCCSc2nnnn2C)cc1,-2.53
20,CCOc1cccc(=O)c2c(C)n(Cc3ccco3)c(C)c12,-11.5
21,CC(C)C(=O)N1CCC(n2nccc2NC(=O)CCc2ccccc2)CC1,18.7
22,Cc1ccc(C(CCN)c2ccco2)cc1 (stereo not drawn),-2.63
23,CCCc1nc2c(sc3nc4c(cc32)COC(C)(C)C4)c(=O)n1CCN(CC)CC,-17.8

row,Structure (SMILES),"hERG current change (%, negative = inhibition) at 10uM [%]"
1,Cc1ccc(S(=O)(=O)N2CCOCC2)cc1NC(=O)CSc1ccc(Cl)cc1,-51.3
2,Cc1cc(C(=O)CN2C(=O)NC3(CCCc4ccccc43)C2=O)c(C)n1C (stereo not drawn),-13.5
3,CN1CCN(c2ncc3c(n2)CC(c2ccccc2F)CC3=O)CC1 (stereo not drawn),-4.43
4,CSC(=NC#N)N1CCN(c2ccc([N+](=O)[O-])cc2)CC1,-77
5,COc1ccc(OCCOCC(O)CN2CCOCC2)cc1.Cl (stereo not drawn),4.55
6,COc1ccc(NC(=O)CN(C)C(=O)Cc2ccc(S(=O)(=O)N3CCOCC3)s2)cc1,8.92
7,O=C(CSc1ccc2nnc(-c3ccc(F)cc3)n2n1)N1CCCc2ccccc21,-16
8,CC(=O)C(Sc1ccc2nnc(-c3ccc(F)cc3)n2n1)C(C)=O,8.13
9,COC(=O)c1ccc(Nc2cc(C)nc3nc(C)nn23)cc1,-37.8
10,CN(C)Cc1c(O)ccc2ccccc12,0.0591
11,Cc1ccc2ncnc(Oc3ncccc3NC(=O)C(C)(C)C)c2c1,13.8
12,CCOc1ccc(-n2c(=O)[nH]cc(C(=O)N3CCCc4ccccc43)c2=O)cc1,-9.75
13,COc1ccc(CNC(=O)CN(c2cccc(OC)c2)S(C)(=O)=O)cc1,2.47
14,Cc1cccc(N2CCN(C(=O)c3ccncc3)CC2)c1C,-37
15,CC(=O)NCCc1nc2ccccc2n1Cc1ccccc1,1.05
16,CCOC(=O)c1sc(NC(=O)c2ccc(Cl)s2)cc1C,3.03
17,Cc1ccc2oc(=O)c3cnn(CC(=O)NC4CCCCC4C)c3c2c1 (stereo not drawn),8.43
18,Cn1cc(CN2CCCC(C(=O)c3ccc(-c4ccccc4)c(F)c3)C2)cn1 (stereo not drawn),-55.4
19,CCCNC(=O)N(CCOC)CC1CCCN(C2Cc3ccccc3C2)C1 (stereo not drawn),-47.8
20,COCC(=O)N1CCN(c2cccc(Cl)c2)CC1,-8.46
21,CC1(OC(=O)CCc2ccccc2)C(=O)C=C2C=C(c3ccc(C#N)cc3)N(CCc3ccccn3)C=C2C1=O (stereo not drawn),-51.8
22,O=[N+]([O-])c1cccc(/C=N/N2CCN(Cc3ccccc3)CC2)c1,-0.159
23,Cc1cc(C)nc(/N=C(\N)Nc2ccccc2-c2ccccc2)n1,-43.2

row,Structure (SMILES),"hERG current change (%, negative = inhibition) at 10uM [%]"
1,O=C(NCc1cccnc1)c1cccc(-c2cc3ccccc3oc2=O)c1,-63.9
2,CCN(C(=O)COC(=O)c1cc(-c2ccc(C)o2)nc2ccccc12)C1CCS(=O)(=O)C1 (stereo not drawn),-66.7
3,Cc1nc(N2CCC(C)CC2)c2oc3ccccc3c2n1,6.63
4,O=C(NC1CCCCC1)c1ccccc1NC(=O)C1CC(=O)N(c2ccc(Cl)cc2)C1 (stereo not drawn),2.36
5,COc1ccc(/C(N)=N/OC(=O)CCCc2ccccc2)cc1,-11.3
6,O=C(OCc1cn(-c2ccc(Cl)c(Cl)c2)nn1)c1ccccc1Cl,-5.05
7,COc1ccccc1CNC(=O)COC(=O)c1cc([N+](=O)[O-])ccc1N1CCOCC1,-48.9
8,CC(=O)Nc1cc(C(=O)N2CCCC2)ccc1Sc1ccc(C)cc1,-30.5
9,CCN(CC(=O)NCc1ccc(Cl)cc1)C(=O)COc1ccc(C)cc1C,-78.4
10,CC(Oc1cccc(Cl)c1)C(=O)Nc1ccccc1N1CCCC1 (stereo not drawn),-15.3
11,COc1ccc(S(=O)(=O)NCC2CCCN(Cc3cccc(C(C)=O)c3)C2)cc1 (stereo not drawn),-43.9
12,CCCN1CCN(CCCNC(=O)c2ccc3nc(N4CCC(C)CC4)sc3c2)CC1,-50.7
13,CCCNC(=O)c1ccc2c(c1)ncn2-c1cc(C)cc(C)c1,-55.1
14,O=C(CC1C(=O)NCCN1Cc1ccc(F)c(F)c1)NCCCn1ccnc1 (stereo not drawn),19
15,Cc1nc(Cc2nnc(SCC(=O)N(C)c3ccccc3)o2)cs1,15.9
16,CCCCNC(=O)/C=C/c1ccc(S(=O)(=O)Nc2ccc(OC)cc2)cc1,3.52
17,CCCC1(C(=O)OC)NC(c2ccc(OC)c(OC)c2)C2C(=O)N(c3ccc4c(c3)OCO4)C(=O)C21 (stereo not drawn),16.7
18,CN(C)C(=O)CSc1nnc(NC(=O)CCc2ccccc2)s1,-5.24
19,COc1ccc(-c2sc(Nc3ccccc3)n[n+]2C)c(C)c1C.[Cl-],-1.19
20,CCOC(=O)C1=C(C)NC(SC)=C(C#N)C1CC(C)C (stereo not drawn),-12.3
21,CCc1ccc(NC2=CC(=O)CC(c3ccco3)C2)cc1 (stereo not drawn),5.49

# From PMC4336329 (PLoS ONE, 2015)
